Laboratory results taken from PubChem BioAssay (NCATS).
Inconclusive results are not listed. Activity calls are given as the source filed them. Calls follow the shape of the dose curve; as a rule, active = well fitted curve in the direction sought with a large enough effect; inconclusive = small, poorly fitted or top-dose-only effect, or another doubt; inactive = no such curve, though single readings can be large; an effect the other way counts as inactive or inconclusive. Where a SMILES comes first, the peptide text is derived from it. The star is where a group is joined. PhAc = O=C(Cc1ccccc1)*

How the values were obtained:
CRL-7250 = normal cell line; test: Cytotoxic Profiling of Annotated Libraries Using Quantitative High-Throughput Screening (AID 1296008); conditions: Five cell lines viability, CellTiter-Glo ATP luminescence, 48-72 h; max response: hits give low values; also: nearly all actives have a fitted effect of over 60% in size; as to max response: % is scaled to controls: 0 for no effect and ±100 for the full control effect
In short: (§1)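 Cytotoxicity was measured as CellTiter-Glo ATP luminescence, read after 10 min at room temperature. Compound treatment of the cells lasted 48 or 72 hr at 37 degrees Celsius in a qHTS format.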

HaCat [1] = test: as above; conditions: Five cell lines viability, CellTiter-Glo ATP luminescence, 48-72 h; max response: hits give low values
In short: as §1

KB-3-1 = test: as above; conditions: Five cell lines viability, CellTiter-Glo ATP luminescence, 48-72 h; max response: hits give low values
In short: as §1

NIH3T3 [2] = test: as above; conditions: Five cell lines viability, CellTiter-Glo ATP luminescence, 48-72 h; max response: hits give low values
In short: as §1

HACAT [3] = test: qHTS assay to identify novel small-molecules to repurpose for Merkel cell carcinoma treatment (AID 1296009); conditions: MCC and control cell lines, CellTiter-Glo viability, 72 h; at 44.8 µM (top of the series) unless noted; also: nearly all actives have a fitted effect of over 60% in size
In short: (§2)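 Cell viability measured by CellTiter-Glo following 72 hr compound treatment at 37 degree celsius, with NPC and MIPE libraries tested in 8- and 11-point concentration series.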

C33A = test: Primary qHTS to identify gynecologic anti-cancer compounds using libraries of approved drugs and bioactive compounds (AID 1345084); conditions: Gynecologic cancer cell panel viability, ATPlite luminescence, 48 h; series mostly up to 57.5 µM; also: nearly all actives have a fitted effect of over 55% in size; also: potency is read from the fitted curve at half-maximal effect; as to activity change, negative = cytotoxicity: % is scaled to controls: 0 for no effect and ±100 for the full control effect
In short: (§3)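 48 h compound exposure at 37 C, 5% CO2; five-point qHTS. ATPlite luminescence readout of cell ATP.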

CAOV3 = test: as above; conditions: Gynecologic cancer cell panel viability, ATPlite luminescence, 48 h; series mostly up to 57.5 µM
In short: as §3

CASKI = test: as above; conditions: Gynecologic cancer cell panel viability, ATPlite luminescence, 48 h; series mostly up to 57.5 µM
In short: as §3

Es-2 = test: as above; conditions: Gynecologic cancer cell panel viability, ATPlite luminescence, 48 h; series mostly up to 57.5 µM
In short: as §3

HeLa = test: as above; conditions: Gynecologic cancer cell panel viability, ATPlite luminescence, 48 h; series mostly up to 57.5 µM
In short: as §3

Hek293T = test: as above; conditions: Gynecologic cancer cell panel viability, ATPlite luminescence, 48 h, control line for the selectivity index; series mostly up to 57.5 µM
In short: as §3

JEG-3 = test: as above; conditions: Gynecologic cancer cell panel viability, ATPlite luminescence, 48 h; series mostly up to 57.5 µM
In short: as §3

NIH3T3 [4] = test: qHTS assay to identify novel small-molecules to repurpose for Merkel cell carcinoma treatment (AID 1296009); conditions: MCC and control cell lines, CellTiter-Glo viability, 72 h; at 44.8 µM (top of the series) unless noted; also: nearly all actives have a fitted effect of over 60% in size
In short: as §2

COC1CC(O[C@H]2CC[C@@]3(C)C(=CC[C@]4(O)C3[C@H](O)[C@@H](O)[C@]3(C)[C@@H]([C@H](C)O)CC[C@@]34O)C2)OC(C)C1OC1CC(OC)C(OC2CC(OC)C(OC3OC(C)C(OC4OC(CO)C(O)C(O)C4O)C(OC)C3O)C(C)O2)C(C)O1 (stereo not given in full)
inactive: max response (CRL-7250) -21.7% | outcome (HaCat [1]) | max response (KB-3-1) 2.22% | max response (NIH3T3 [2]) -54.6% | outcome (HACAT [3]) inactive [at 9.27 µM] | activity change, negative = cytotoxicity (C33A) 15.5% [at 11.6 µM] | activity change, negative = cytotoxicity (CAOV3) 14.6% [at 11.6 µM] | activity change, negative = cytotoxicity (CASKI) 17.9% [at 11.6 µM] | activity change, negative = cytotoxicity (Es-2) 5.18% [at 11.6 µM] | activity change, negative = cytotoxicity (HeLa) -0.017% [at 11.6 µM] | activity change, negative = cytotoxicity (Hek293T) 8.49% [at 11.6 µM] | activity change, negative = cytotoxicity (JEG-3) -0.832% [at 11.6 µM]

C/C=C(\C)C(=O)OC1C(C)C2(O)C3C=C(C)C(=O)C3CC(CO)=CC2C2C(C)(C)C12OC(C)=O (stereo not given)
active: Potency (Es-2) 112 nM
inactive: max response (CRL-7250) -31.4% | max response (HaCat [1]) 4.78% | max response (KB-3-1) 2.42% | outcome (NIH3T3 [2]) | outcome (NIH3T3 [4]) inactive [at 17.4 µM] | Potency (CAOV3) | outcome (CASKI) | Potency (HeLa) | Potency (Hek293T) | Potency (JEG-3)

CC1OC(OC2C(OC3C(O[C@H]4CC[C@@]5(C)C(CC[C@]6(C)C5C(=O)CC5=C7CC(C)(C)CC(O)[C@]7(C)CC[C@]56C)C4(C)C)OC(C(=O)O)C(O)C3O)OCC(O)C2O)C(O)C(O)C1O (stereo not given in full)
inactive: max response (CRL-7250) 0.224% | outcome (HaCat [1]) | outcome (KB-3-1) | max response (NIH3T3 [2]) -0.899% | outcome (HACAT [3]) inactive [at 9.27 µM] | activity change, negative = cytotoxicity (C33A) 2.35% [at 11.6 µM] | activity change, negative = cytotoxicity (CAOV3) 18.5% [at 11.6 µM] | activity change, negative = cytotoxicity (CASKI) 14.8% [at 11.6 µM] | activity change, negative = cytotoxicity (Es-2) -7.45% [at 11.6 µM] | activity change, negative = cytotoxicity (HeLa) 0.531% [at 11.6 µM] | activity change, negative = cytotoxicity (Hek293T) -3% [at 11.6 µM] | activity change, negative = cytotoxicity (JEG-3) -0.413% [at 11.6 µM]

CC1(C)C2CC[C@]3(C)C(C(=O)C=C4[C@H]5C[C@@](C)(C(=O)O)CC[C@]5(C)CC[C@]43C)[C@@]2(C)CC[C@@H]1O (stereo not given in full)
inactive: outcome (CRL-7250) | outcome (HaCat [1]) | outcome (KB-3-1) | max response (NIH3T3 [2]) 2.21% | outcome (HACAT [3]) inactive [at 17.4 µM] | Potency (C33A) | Potency (CAOV3) | outcome (CASKI) | Potency (Es-2) | Potency (HeLa) | Potency (Hek293T) | Potency (JEG-3)

NC1=NC2(c3cc(NC(=O)c4ccc(F)cn4)ccc3F)COCC2CS1 (stereo not given)
inactive: max response (CRL-7250) 3.35% | outcome (HaCat [1]) | max response (KB-3-1) -4.81% | max response (NIH3T3 [2]) -8.12% | outcome (HACAT [3]) | Potency (C33A) | Potency (CAOV3) | outcome (CASKI) | Potency (Es-2) | Potency (HeLa) | Potency (Hek293T) | Potency (JEG-3)

COc1cc(C(C)=O)ccc1O[C@@H]1O[C@H](CO)[C@@H](O)[C@H](O)[C@H]1O
inactive: max response (CRL-7250) -12.2% | outcome (HaCat [1]) | max response (KB-3-1) 6.72% | max response (NIH3T3 [2]) 0.808% | outcome (HACAT [3]) | Potency (C33A) | Potency (CAOV3) | outcome (CASKI) | Potency (Es-2) | Potency (HeLa) | Potency (Hek293T) | Potency (JEG-3)

O=C(OCC1=CC(Cl)C(O)C(OC(=O)c2ccccc2)C1O)c1ccccc1 (stereo not given)
inactive: max response (CRL-7250) 2.93% | outcome (HaCat [1]) | outcome (KB-3-1) | max response (NIH3T3 [2]) 1.71% | outcome (HACAT [3]) inactive [at 17.4 µM] | Potency (C33A) | Potency (CAOV3) | outcome (CASKI) | Potency (Es-2) | Potency (HeLa) | Potency (Hek293T) | Potency (JEG-3)

C=C1[C@H](OC(C)=O)[C@H]2[C@@H](OC(=O)c3ccccc3)[C@@H](C)C[C@]2(O)[C@@H](OC(C)=O)[C@H](C)/C=C/C(C)(C)C(=O)[C@H](OC(C)=O)[C@H]1OC(C)=O
inactive: max response (CRL-7250) 3.14% | outcome (HaCat [1]) | outcome (KB-3-1) | max response (NIH3T3 [2]) 3.53% | outcome (HACAT [3]) inactive [at 17.4 µM] | Potency (CAOV3) | Potency (Es-2) | Potency (HeLa) | Potency (Hek293T) | Potency (JEG-3)

CCOC(=O)CNC(=O)[C@@H]1CCCN1C(=O)Cc1ccccc1 (PhAc-Pro-Gly-OEt)
inactive: max response (CRL-7250) -0.853% | outcome (HaCat [1]) | max response (KB-3-1) 5.86% | max response (NIH3T3 [2]) -14.5% | outcome (HACAT [3]) | Potency (C33A) | Potency (CAOV3) | outcome (CASKI) | Potency (Es-2) | Potency (HeLa) | Potency (Hek293T) | Potency (JEG-3)
